Screening results: PubChem, ICCB-Longwood Screening Facility, Harvard Medical School
VACV E9 pol inh: vaccinia E9 polymerase processive synthesis inhibitors, primary screen, biochemical, absorbance; 46,000 compounds, 0.94% hits; normalized absorbance, % (no concentration beside the values); AID 493162, 2011; Vaccinia virus DNA polymerase (E9) processive complex; in vitro processive DNA synthesis, absorbance read-out; hits give low values; in the data active = normalized absorbance mostly below about 85%, no sharp cut-off; inactive = mostly above about 86%
* hit, by the source's call; ! = a repeat was not active. This excerpt belongs to a sample that is enriched for hits.

SMILES	VACV E9 pol inh
COc1ccc2cc3cc(C(=O)NCCCN4CCCCCC4)oc3nc2c1	62.9*
Cc1cccc(N2C(=O)NC3CC2(C)Oc2ccccc23)c1 (configuration not stated)	100.0
CC1=NN2C(=N)/C(=C/c3cn(CCOc4c(C)cccc4C)c4ccccc34)C(=O)N=C2S1	100.6
CN(C)C(=O)n1nc2c3c(cccc31)C(=O)c1ccccc1-2	68.7
COc1ccc2nc(N=C(N)N)nc(C)c2c1	36.5*
COC(=O)[C@@H](N)CCCN=C(N)N[N+](=O)[O-]	99.7
N#Cc1ccc(NC(=O)Cc2ccccc2)cc1	95.2
c1coc(-c2cn3ccc4ccccc4c3n2)c1	84.2*
CCN(CC)c1ccc(C(=O)N=c2sc3c4ccccc4ccc3n2C)cc1	100.3
COc1ccc(C(=O)CNC2=NCCC2)cc1	96.3
COC(=O)c1ccccc1C(=O)c1ccccc1	91.8
COc1ccc2c(c1)c1nc(N(C)C)nc3c1n2CCN3C	11.2*
CO/N=C(/C(=O)NC1C(=O)N2C(C(=O)O)=C(COC(N)=O)CSC12)c1ccco1 (configuration not stated)	95.1
O=C(Nc1ccsc1C(=O)N1CCOCC1)c1ccccc1	107.8
Cc1cc(C)c2c(c1)OCN(Cc1ccc(Cl)cc1)C2	91.0
Cc1cc(Nc2ccc(C(=O)Nc3ccc4c(c3)OCO4)cc2)n2ncnc2n1	102.4
Cc1[nH]c2ccc(F)cc2c1CCN(Cc1ccco1)C(=S)NC1CCCCC1	103.1
Cc1ccc(C2=C/C(=C3\OC(=O)c4ccccc43)C(=O)O2)cc1	98.1
N/C(=N\c1nc(=O)c2ccccc2s1)NC(=O)c1ccc(Cl)c(Cl)c1	100.0
Cc1ccc2cc(C)c(Nc3ccc4c(c3)OCO4)nc2c1	104.2
Cc1cc(O)cc(O)c1C(=O)COc1ccccc1	91.0
CC1=NN(C(=S)c2ccc(C)cc2)C(C)(O)C1CC(C)C (configuration not stated)	99.2
CC1CCC(C(C)C)C(OC(=O)CSc2cccc[n+]2[O-])C1 (configuration not stated)	106.8
Cc1cc(C2C(C#N)=C(N)N(c3ccccc3Cl)C3=C2C(=O)CC(c2ccccc2)C3)c(C)s1 (configuration not stated)	99.9
OC(CN1CCN(c2ccccc2)CC1)C(F)(F)F (configuration not stated)	97.5
SMILES	VACV E9 pol inh
O=C(COC(=O)/C=C/c1cccs1)Nc1ccccc1	103.1
COc1ccc(-c2cc(-c3ccco3)c(C#N)c(N)n2)cc1	95.0
CC(C)N1C(=O)C(O)(CC(=O)c2ccccc2Br)c2ccccc21 (configuration not stated)	102.8
O=C(O)c1ccc(C2Nc3ccccc3C3C=CCC32)cc1 (configuration not stated)	10.5*
O=C(O)/C=C1\C(=O)Nc2ccccc21	104.0
O=C(O)/C=C\C(=O)Nc1cccc(C(F)(F)F)c1	101.4
Cc1c(C(=O)O)oc2ccccc12	100.3
COC(=O)C(NC(=O)c1cn(-c2ccccc2)nc1-c1ccc(Cl)cc1)C(C)C (configuration not stated)	108.7
CC1=C(C(=O)O)N2C(=O)[C@@H](NC(=O)[C@H](N)c3ccc(O)cc3)[C@H]2SC1	100.2
CCCOC(=O)C[n+]1cn(CC)c2ccccc21	105.3
CC(C)(C)NC(=O)N1CCN(c2nc(-c3ccccc3)ns2)CC1	66.5*
Cc1cc(-c2nc(-c3ccnn3S(=O)(=O)c3cccc(C(F)(F)F)c3)cs2)no1	101.0
COc1ccc(CCNC(=O)C(Cc2ccccc2)n2cccc2)cc1OC (configuration not stated)	100.4
C=Cc1c(C)c2cc3[nH]c(cc4nc(cc5nc(cc1[nH]2)C(C)=C5CCC(=O)O)C(CCC(=O)O)=C4C)c(C)c3C=C	21.7*
CC(C)C1Nc2ccc(C(=O)O)cc2C2C=CCC21 (configuration not stated)	77.9*
Cc1ccc2cc3cc(C(=O)NCCCN4CCCCCC4)sc3nc2c1	66.0*
CNC(=O)CN1C(=O)/C(=C/c2ccccc2C)Sc2ccccc21	100.9
O=c1c2nnn(Cc3ccc(F)cc3)c2ncn1Cc1ccc(F)cc1	69.2*
O=C(O)CNC(=O)C1CCCCC1	103.0
NC(=NCc1ccccc1)NC(=O)c1nc(Cl)c(N)nc1N	59.1*!
N#Cc1c(-c2ccccc2)cc(-c2ccccc2)nc1N	99.8
CC1(C)COC(O)(C(F)(F)F)CC1=O (configuration not stated)	100.2
COCC(C)n1c(=O)c2ccccc2c2ccccc2c1=O (configuration not stated)	82.2
COC(=O)c1ccc2c(c1)NC(=O)C1CCCN21 (configuration not stated)	94.4
Cc1nnc(N2C(=N)S/C(=C\c3ccccc3Cl)C2=O)s1	100.0
SMILES	VACV E9 pol inh
O=C1Nc2ccccc2/C1=C/C=C/c1ccco1	65.7*
CC(=O)N(C(C)=O)c1nccc(-c2c(-c3ccccc3)noc2C)n1	96.9
CC1=NN(c2cccc(C(=O)O)c2)C(=O)/C1=C/c1ccc(-c2cccc(Cl)c2C)o1	51.4*
Cc1ccc(/C=C2/SC(=Nc3ccc(O)cc3)NC2=O)o1	101.6
CN(C)CCNc1nc2ccccc2n1C	97.5
Cc1nn(C)c(C)c1NC(=O)/C=C/c1ccco1	103.0
Cc1nc(N=C(N)N)nc2ccccc12	81.2
Nc1c2c(nc3ccccc13)N(C1CCCCC1)CC2	87.4*
Oc1ccc(Br)cc1C=NCC1CCCO1 (configuration not stated)	75.0*
CCSC1=C(C#N)C(=O)NC(/C=C/c2ccccc2)S1 (configuration not stated)	108.1
COC(=O)c1c2c(n3cc4ccccc4cc13)C(=O)c1ccccc1C2=O	99.2
Brc1ccc(-c2nc(-c3cccs3)c(-c3cccs3)[nH]2)s1	104.8
OC(COc1ccccc1Br)CN1CCNCC1 (configuration not stated)	96.8
O/N=C/C1=C(Cl)c2ccccc2CC1	77.8*
O=C(/C=N/O)Nc1ccccc1C(=O)O	94.2
CCOC(=O)c1cc(-c2ccccc2)n(CCC(=O)O)c1C	88.3
Cc1ccc(-c2nn(CC(=O)N(C)C)c(=O)c3ccccc23)cc1	100.1
Cc1nn(-c2ccccc2)c(OC(=O)c2cccs2)c1Sc1ccccc1	100.6
O=C(COC(=O)Cn1cnc2ccccc21)Nc1c(F)cccc1F	102.3
CC1CCc2[nH]c3ccc(C(=O)O)cc3c2C1 (configuration not stated)	100.0
O=C(O)c1ccc2c(c1)N(Cc1ccc(Cl)cc1)CCS2	72.1*
COC(CNC(=O)c1cc(Sc2nnc(C)s2)nc2ccccc12)OC	93.2
CC(=O)OCC1=C(C(=O)O)N2C(=O)[C@@H](NC(=O)CSc3ccncc3)[C@H]2SC1	59.8*
NNc1nc2cc3c(cc2s1)OCO3	50.1*
O=C(CCN1C(=O)/C(=C/c2ccccc2)SC1=S)OC1CCCCC1	88.1
CN1C(=O)/C(=C/c2cn(CC(=O)N3CCOCC3)c3ccccc23)C(=O)NC1=S	100.1
CCn1c2ccccc2c2cc(CN3CCN(Cc4cccc(C)c4)CC3)ccc21	99.4
